This is a sample that favours compounds with a hit; in the whole collection about 10% have one here.
SW480 rerep: DNA re-replication induction in SW480 cells; SW480 DNA re-replication, Hoechst DNA content imaging, 48 h; Potency, µM (series often up to 46.1 µM), inactives show at the top dose re-replication activation, usual class: activators; hit rate 1.8% among 340,000; further: % of control where 0% means no effect; nearly all actives have a fitted effect of over 55% in size
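Image-based read-out: total Hoechst fluorescence of nuclei (405 nm excitation, 500-530 nm emission), with hits raising the fraction of high-intensity nuclei. SW480 colon cells incubated 48 hr with compounds at 37 C.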
MCF10A rerep: DNA re-replication induction in MCF 10a cells; MCF 10A DNA re-replication, Hoechst nuclear intensity, 48 h; Potency, µM (titrated, usually from 46.1 µM), without a hit: at the top dose activity, positive = re-replication, actives largely listed as activators; hit rate 2.9% among 350,000; AID 624296; further: % of control where 0% means no effect; nearly all actives have a fitted effect of over 50% in size
RORg inh: ROR gamma (mouse) transcription inhibition; Potency, µM (top dose mostly 53.6 µM), for inactives: at the highest dose activity change, negative = inhibition, actives largely listed as inhibitors; P51450; Drosophila S2 Gal4-RORgamma UAS-luciferase reporter, 20 h; hit rate 5.4% among 310,000; AID 2551; further: on the % scale 0 is the no-effect control and ±100 the full control effect; nearly all actives have a fitted effect of over 60% in size
Target sequence (P51450 whole entry, looked up, the tested form may be a part): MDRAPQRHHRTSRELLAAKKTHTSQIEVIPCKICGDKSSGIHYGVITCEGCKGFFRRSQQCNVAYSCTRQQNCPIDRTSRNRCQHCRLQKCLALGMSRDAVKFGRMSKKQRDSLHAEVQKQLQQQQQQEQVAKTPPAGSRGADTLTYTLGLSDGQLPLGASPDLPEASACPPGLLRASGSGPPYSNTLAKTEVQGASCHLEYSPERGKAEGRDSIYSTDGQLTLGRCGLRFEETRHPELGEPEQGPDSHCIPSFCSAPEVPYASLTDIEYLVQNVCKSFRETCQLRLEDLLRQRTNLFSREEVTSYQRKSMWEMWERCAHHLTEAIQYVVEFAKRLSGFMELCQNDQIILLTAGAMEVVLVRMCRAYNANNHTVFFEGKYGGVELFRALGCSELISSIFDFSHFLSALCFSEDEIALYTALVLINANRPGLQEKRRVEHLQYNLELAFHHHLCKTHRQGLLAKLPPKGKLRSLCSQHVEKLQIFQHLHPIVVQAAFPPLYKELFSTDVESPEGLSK
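Luciferase reporter read in Schneider cells carrying Gal4-RORγ (mouse) and UAS-Photinus luciferase; cells given compound 1 h before 700 uM copper sulfate induction, then incubated 20 h at ambient temperature.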
ELG1 repair inh: ELG1-dependent DNA repair inhibition; HEK293T ELG1-luciferase reporter, luminescence, 16 h; DNA damage induced by 5-fluorouridine; Potency, µM (highest dose often 46.1 µM), inactives show at the highest dose activity change, negative = inhibition, usual class: inhibitors; hit rate 2.3% among 330,000; further: on the % scale 0 is the no-effect control and ±100 the full control effect; nearly all actives have a fitted effect of over 55% in size
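Quantitative HTS, concentration-response format. 2,000 cells/well co-treated with 5-fluorouridine and compound, 16 hr in 5% CO2 at 37 °C; ONE-Glo luminescence read after 30 min.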
Gal4-VP16 FLuc: Gal4-VP16 reporter inhibition counter-screen; hit rate 3.5% among 310,000; Potency, µM (top dose mostly 53.6 µM), without a hit: at the highest dose activity, negative = inhibition, most hits filed as inhibitors; Drosophila S2 Gal4-VP16 UAS-luciferase, luminescence, 20 h;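 further: Gal4-VP16 expression switched on by copper sulfate through the metallothionein promoter; on the % scale 0 is the no-effect control and ±100 the full control effect; nearly all actives have a fitted effect of over 50% in size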
An asterisk follows results filed as active; u = inconclusive; x = not tested or not shown; [ ] = dose if it differs, or a comment. The call rests on the fitted dose curve; in most records, active means well fitted curve in the direction sought with a large enough effect; inconclusive means small, poorly fitted or top-dose-only effect, or another doubt; inactive means no such curve, though single readings can be large; an effect the other way counts as inactive or inconclusive. Potency means the concentration at half of the fitted maximal effect.

SMILES | SW480 rerep | MCF10A rerep | RORg inh | ELG1 repair inh | Gal4-VP16 FLuc
O=C(N/N=C/c1cn(-c2cccs2)nc1-c1ccccc1)c1ccccc1Cl | -1.9% | u | 3.55µM* | u | 7.94µM*
O=C(O)c1ccc(Nc2c3ccccc3nc3ccccc23)cc1 | u | 20.6µM* | u | 0.0% | 20µM*
CCOc1ccccc1NC(=S)N1CCN(c2cccc(OC)c2)CC1 | u | 13.8% | 12.6µM* | u | u
Cc1ccc(NC(=O)CCN2C(=O)NC(C)(C)C2=O)cc1F | u | -14.5% | x | -15.0% | x
CC(C)OC(=O)c1ccc(NC(=S)NC(=O)c2cncc(Br)c2)cc1 | 2.3% | 16.2% | 2.24µM* | 1.6% | 2.82µM*
Cc1cc(/C=C2/SC(=S)N(c3cccc(Cl)c3)C2=O)c(C)n1-c1cccnc1 | -0.4% | u | x | x | x
CCOc1cc(/C=N/N=C2/NC(=O)C(CC(=O)O)S2)ccc1OCc1ccc(Cl)cc1 (centres undefined) | -1.1% | 0.0% | 29.8% | -1.2% | 2.6%
CCC(CC)C(=O)N1CC(=O)Nc2ccc(F)cc2C1c1ccc(F)cc1 (centres undefined) | 12.6% | 7.4% | 2.2% | -6.6% | -0.8%
O=C(CCc1ccccc1)N/N=C/c1cc(Br)ccc1O | u | u | 2.4% | 3.5% | -13.4%
Cc1c(C(=O)N2CCN(Cc3ccc4c(c3)OCO4)CC2)sc2ncnc(N3CCN(c4ccccc4)CC3)c12 | -5.5% | 2.9% | 0.0% | 4.61µM* | u
COC(=O)N1CCC[C@@]2(CCN(C(=O)Nc3ccccc3)C2)C1 | x | x | 10.7% | x | 1.6%
O=C(O)c1ccccc1C(c1ccccc1)c1ccccc1O (centres undefined) | 9.9% | 0.3% | x | x | x
COc1c(Br)cc(Br)cc1/C=N/NC(=O)c1ccncc1 | 12.6% | 0.9% | 14.1µM* | -7.7% | -3.4%
Cc1ccc2nc(NC(=O)CN(C)S(=O)(=O)c3ccc(Br)s3)sc2c1 | u | 23.1µM* | u | u | 8.0%
OC(CNC1CCCC1)COc1ccc(-c2ccccc2)cc1 (centres undefined) | u | u | -24.0% | 6.5% | 4.0%
CC(=O)Nc1ccc(NC(=O)C(C)OC(=O)c2ccc(C)s2)cc1 (centres undefined) | 4.7% | -2.5% | -1.2% | 13.7% | 3.7%
CCOC(=O)N1CCN(C(=O)CSCC(=O)Nc2nc(-c3ccc(Cl)s3)cs2)CC1 | 10.1% | 11.5% | 32.2% | 16.4µM* | 7.3%
CN(c1ccccc1)S(=O)(=O)c1cccc(NC(=O)c2ccc(Cl)c([N+](=O)[O-])c2)c1 | 4.3% | u | x | 20.6µM* | x
COc1ccccc1NC(=O)Cn1c(C)cc(=O)c2cccc(OC)c21 | -5.0% | 17.8% | -32.9% | u | 28.2µM*
Cc1nc(-c2ccccn2)nc(SCC(=O)c2ccc(F)cc2)c1Cl | -4.6% | -8.3% | 3.55µM* | u | u
CCOc1ccc(/C=N/NC(=O)c2ccccc2NC(=O)c2ccc(OC)cc2)cc1 | 12.4% | 0.9% | 7.08µM* | u | 7.08µM*
Cc1csc(NC(=O)c2cn3ccccc3n2)n1 | u | 5.5% | 5.01µM* | u | 7.94µM*
CC(OC(=O)c1ccccc1C(=O)N(C)Cc1ccccc1)C(=O)NC1(C#N)CCCCC1 (centres undefined) | 0.1% | -0.4% | x | 9.1% | x
Cc1c(Cl)cccc1NC(=S)NCCN1CCOCC1 | -3.0% | -6.3% | u | 12.8% | -10.1%
CC(=C/c1ccccc1)/C=N/Nc1nc(N2CCCCC2)nc(N2CCCCC2)n1 | -7.1% | -4.4% | -24.8% | -4.0% | -12.8%
SMILES | SW480 rerep | MCF10A rerep | RORg inh | ELG1 repair inh | Gal4-VP16 FLuc
C[C@H](CO)N1C[C@H](C)[C@@H](CN(C)S(=O)(=O)c2cccs2)Oc2ccc(NC(=O)CCC(F)(F)F)cc2C1=O | -1.3% | 0.4% | x | -20.7% | x
N#Cc1ccccc1NC(=O)COC(=O)c1ccc(F)cc1F | -2.4% | -0.8% | -5.4% | -1.8% | -3.2%
O=C(c1ccco1)N1CCCC(c2nc3c(nnn3Cc3c(Cl)cccc3Cl)c(=O)[nH]2)C1 (centres undefined) | -8.4% | -2.0% | 0.3% | -2.3% | 1.3%
CCCC(=O)Nc1nc(C)c(-c2csc(Nc3ccc(Cl)cc3)n2)s1 | 1.4% | u | u | u | u
CCOC(=O)c1c(-c2ccccc2)nnn1-c1nc(OCC)nc(N2CCCCC2)n1 | 11.9% | 14.6µM* | u | u | -1.2%[0.365 µM]
COc1ccc(/C=C/c2cc(=O)c3cc(Cl)ccc3o2)cc1 | u | 20.6µM* | 35.7% | u | -5.5%
CCOC(=O)C1CCCN(C(=O)c2cccc(S(=O)(=O)N(C)c3c(C)n(C)n(-c4ccccc4)c3=O)c2)C1 (centres undefined) | u | -34.9% | 9.6% | 4.4% | -5.0%
CCOc1ncccc1C(=O)NCc1ccc(OC)cc1 | 8.2µM* | u | -6.3% | -9.0% | 0.5%
Cc1cc(NC(=O)C2CCCC2)n(-c2nc3ccccc3[nH]2)n1 | u | 19.8% | 0.631µM* | -7.3% | 1.41µM*
Cn1c2ccccc2c(=O)c2c(=O)n(-c3ccc(F)cc3)c(C3CCCCC3)nc21 | u | 2.3% | x | x | x
CC(=O)OCCCN1c2ccccc2Nc2nnc(-c3ccccc3)cc21 | 0.2% | 1.5% | 11.2µM* | u | u
CCn1c(-c2cccc(S(=O)(=O)N3CCCC3)c2)n[nH]c1=S | -29.5% | 1.4% | u | 2.9% | -0.9%
CCn1c(=O)c2c(n3c(=S)[nH]nc13)-c1ccccc1CC21CCCCC1 | -3.6% | 3.0% | 2.82µM* | -7.9% | -12.7%
